Data as given in the supplement of paper PMC11732987, “Enantioselective OTUD7B fragment discovery through chemoproteomics screening and high-throughput optimisation” (Communications Chemistry, 2025).

Key:
Assay in all cases: log2 ratio of Biotin-Ahx-Ub-VS probe labelling (fragment/DMSO); higher = less target engagement (more negative = stronger competition), active = hit call of the paper (q ≤ 0.05, log2 ratio ≤ -1)
Conditions in all cases: compound concentration: 200 uM; treatment time: 3 h
[1] = target: T1, ALG13 (UniProt Q9NP73)
T1 sequence (whole entry): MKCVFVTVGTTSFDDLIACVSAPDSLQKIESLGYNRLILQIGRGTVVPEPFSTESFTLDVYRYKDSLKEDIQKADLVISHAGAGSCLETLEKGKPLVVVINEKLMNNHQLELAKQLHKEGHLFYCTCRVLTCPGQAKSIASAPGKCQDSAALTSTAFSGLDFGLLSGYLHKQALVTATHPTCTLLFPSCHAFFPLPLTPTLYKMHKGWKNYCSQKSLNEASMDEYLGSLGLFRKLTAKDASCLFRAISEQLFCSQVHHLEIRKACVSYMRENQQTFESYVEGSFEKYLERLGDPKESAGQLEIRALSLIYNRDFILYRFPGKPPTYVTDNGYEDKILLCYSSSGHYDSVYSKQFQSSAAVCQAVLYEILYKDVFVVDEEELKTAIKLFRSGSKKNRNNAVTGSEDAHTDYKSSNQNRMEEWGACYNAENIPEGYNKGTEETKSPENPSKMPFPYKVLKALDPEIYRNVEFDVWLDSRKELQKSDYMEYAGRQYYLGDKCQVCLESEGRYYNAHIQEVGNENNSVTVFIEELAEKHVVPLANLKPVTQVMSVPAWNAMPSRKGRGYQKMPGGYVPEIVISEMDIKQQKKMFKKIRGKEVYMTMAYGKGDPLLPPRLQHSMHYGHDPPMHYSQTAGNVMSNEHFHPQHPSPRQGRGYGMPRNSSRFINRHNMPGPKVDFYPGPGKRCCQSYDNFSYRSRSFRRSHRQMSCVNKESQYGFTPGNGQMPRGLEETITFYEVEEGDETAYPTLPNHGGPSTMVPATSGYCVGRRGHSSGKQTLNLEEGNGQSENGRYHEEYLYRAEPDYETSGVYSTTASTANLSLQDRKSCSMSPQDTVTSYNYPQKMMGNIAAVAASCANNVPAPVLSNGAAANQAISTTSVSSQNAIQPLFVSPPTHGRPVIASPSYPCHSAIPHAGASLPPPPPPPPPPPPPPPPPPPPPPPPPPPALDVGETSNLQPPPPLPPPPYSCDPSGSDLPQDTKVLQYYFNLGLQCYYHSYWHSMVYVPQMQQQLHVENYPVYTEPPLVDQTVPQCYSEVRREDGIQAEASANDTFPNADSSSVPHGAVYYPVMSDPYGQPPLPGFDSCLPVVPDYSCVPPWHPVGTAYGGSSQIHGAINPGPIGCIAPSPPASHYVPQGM
Method in brief: (§1)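 Average log2 ratios of fragment over vehicle were obtained by unpaired t-test from global-median-normalised Spectronaut label-free quantities. Proteins with ≥2 unique peptides were included. HEK293T lysate (495 µg per sample) was treated in triplicate with fragment at 200 µM or vehicle for 3 h, then with Biotin-Ahx-Ub-VS at 0.5 µM final for 1 h, and labelled DUBs were NeutrAvidin-enriched and run by diaPASEF LC-MS/MS.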

[2] = target: ATXN3 (UniProt P54252)
Method in brief: as §1

[3] = target: T2, BAP1 (UniProt Q92560)
T2 sequence (whole entry): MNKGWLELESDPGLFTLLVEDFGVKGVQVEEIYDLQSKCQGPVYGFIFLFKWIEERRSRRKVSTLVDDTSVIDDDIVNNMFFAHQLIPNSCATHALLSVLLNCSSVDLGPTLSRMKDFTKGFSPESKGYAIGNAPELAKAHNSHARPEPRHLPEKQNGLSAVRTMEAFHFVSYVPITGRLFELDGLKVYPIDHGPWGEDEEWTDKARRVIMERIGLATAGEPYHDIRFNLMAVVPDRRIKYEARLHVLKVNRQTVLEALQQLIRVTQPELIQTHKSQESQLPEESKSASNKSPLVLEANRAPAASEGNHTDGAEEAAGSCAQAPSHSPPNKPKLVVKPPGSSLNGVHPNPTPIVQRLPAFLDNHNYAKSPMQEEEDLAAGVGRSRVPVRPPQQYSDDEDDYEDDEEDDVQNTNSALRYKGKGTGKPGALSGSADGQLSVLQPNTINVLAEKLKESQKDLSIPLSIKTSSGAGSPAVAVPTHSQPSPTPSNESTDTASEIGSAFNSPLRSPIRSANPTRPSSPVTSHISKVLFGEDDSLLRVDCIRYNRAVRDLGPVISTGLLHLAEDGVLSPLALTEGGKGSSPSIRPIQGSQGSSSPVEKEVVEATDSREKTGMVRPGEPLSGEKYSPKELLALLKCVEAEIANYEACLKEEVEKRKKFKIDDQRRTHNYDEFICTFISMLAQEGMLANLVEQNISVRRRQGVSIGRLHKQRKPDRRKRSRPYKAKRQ
Method in brief: as §1

[4] = target: EIF3F (UniProt O00303)
Method in brief: as §1

[5] = target: EIF3H (UniProt O15372)
Method in brief: as §1

[6] = target: T3, FAM105A (UniProt Q9NUU6)
T3 sequence (whole entry): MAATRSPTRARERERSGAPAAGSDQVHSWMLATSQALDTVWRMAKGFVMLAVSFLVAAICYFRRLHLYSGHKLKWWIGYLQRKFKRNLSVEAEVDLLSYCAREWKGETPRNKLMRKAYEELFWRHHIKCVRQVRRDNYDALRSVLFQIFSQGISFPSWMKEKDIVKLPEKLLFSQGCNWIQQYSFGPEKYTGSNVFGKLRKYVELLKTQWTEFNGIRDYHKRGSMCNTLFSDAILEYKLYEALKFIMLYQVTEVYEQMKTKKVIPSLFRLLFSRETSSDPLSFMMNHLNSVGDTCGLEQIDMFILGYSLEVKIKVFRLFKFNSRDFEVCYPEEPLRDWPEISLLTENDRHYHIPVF
Method in brief: as §1

[7] = target: OTUB1 (UniProt Q96FW1)
Method in brief: as §1

[8] = target: T4, OTUD4 (UniProt Q01804)
T4 sequence (whole entry): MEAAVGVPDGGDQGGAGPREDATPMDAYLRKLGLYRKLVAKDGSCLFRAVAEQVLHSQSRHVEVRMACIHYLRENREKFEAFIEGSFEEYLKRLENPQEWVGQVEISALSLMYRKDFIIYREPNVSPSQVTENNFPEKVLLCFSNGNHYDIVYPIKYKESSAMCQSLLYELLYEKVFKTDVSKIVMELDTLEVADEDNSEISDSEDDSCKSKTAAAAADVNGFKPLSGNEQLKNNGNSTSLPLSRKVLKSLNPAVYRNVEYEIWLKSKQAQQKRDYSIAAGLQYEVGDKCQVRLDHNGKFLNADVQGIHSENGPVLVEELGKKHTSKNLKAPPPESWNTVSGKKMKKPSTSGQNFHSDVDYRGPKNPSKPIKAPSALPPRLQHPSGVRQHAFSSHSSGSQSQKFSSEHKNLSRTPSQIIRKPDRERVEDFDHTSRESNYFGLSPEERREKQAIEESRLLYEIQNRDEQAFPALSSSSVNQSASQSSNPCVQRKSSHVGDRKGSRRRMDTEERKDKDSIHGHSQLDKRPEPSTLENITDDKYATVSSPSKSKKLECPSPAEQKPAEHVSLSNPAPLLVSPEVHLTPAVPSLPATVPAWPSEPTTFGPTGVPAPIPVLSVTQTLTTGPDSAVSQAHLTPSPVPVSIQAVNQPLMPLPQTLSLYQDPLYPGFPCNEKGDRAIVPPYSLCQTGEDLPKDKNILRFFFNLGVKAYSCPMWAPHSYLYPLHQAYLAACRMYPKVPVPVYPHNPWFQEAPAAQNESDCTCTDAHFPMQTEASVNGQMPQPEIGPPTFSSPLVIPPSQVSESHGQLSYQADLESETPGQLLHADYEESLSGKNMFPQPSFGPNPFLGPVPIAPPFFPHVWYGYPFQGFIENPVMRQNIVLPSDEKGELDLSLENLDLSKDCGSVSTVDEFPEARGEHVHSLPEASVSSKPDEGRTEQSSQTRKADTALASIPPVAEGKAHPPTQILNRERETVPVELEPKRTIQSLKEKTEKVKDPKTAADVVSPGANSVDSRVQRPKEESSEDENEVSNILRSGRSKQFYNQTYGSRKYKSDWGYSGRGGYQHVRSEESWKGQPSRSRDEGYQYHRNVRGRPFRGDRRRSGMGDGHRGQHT
Method in brief: as §1

[9] = target: T5, OTUD5 (UniProt Q96G74)
T5 sequence (whole entry): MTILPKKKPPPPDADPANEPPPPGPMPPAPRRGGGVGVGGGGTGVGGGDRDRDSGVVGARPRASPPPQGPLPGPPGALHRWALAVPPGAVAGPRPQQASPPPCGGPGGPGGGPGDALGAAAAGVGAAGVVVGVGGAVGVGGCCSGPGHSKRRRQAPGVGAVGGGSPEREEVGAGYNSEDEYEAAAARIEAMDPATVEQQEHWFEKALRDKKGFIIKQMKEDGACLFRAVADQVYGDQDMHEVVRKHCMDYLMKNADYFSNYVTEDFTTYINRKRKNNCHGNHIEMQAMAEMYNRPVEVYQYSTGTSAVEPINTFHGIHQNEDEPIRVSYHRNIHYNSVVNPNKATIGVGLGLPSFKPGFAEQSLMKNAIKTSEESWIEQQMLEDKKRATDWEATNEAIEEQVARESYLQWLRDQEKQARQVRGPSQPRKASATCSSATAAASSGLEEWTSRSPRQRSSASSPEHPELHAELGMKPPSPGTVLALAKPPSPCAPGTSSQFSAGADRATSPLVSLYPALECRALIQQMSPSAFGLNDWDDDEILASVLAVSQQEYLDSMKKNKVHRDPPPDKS
Method in brief: as §1

Measured: log2 ratio of Biotin-Ahx-Ub-VS probe labelling

EIF3H, sequence (O15372 whole entry): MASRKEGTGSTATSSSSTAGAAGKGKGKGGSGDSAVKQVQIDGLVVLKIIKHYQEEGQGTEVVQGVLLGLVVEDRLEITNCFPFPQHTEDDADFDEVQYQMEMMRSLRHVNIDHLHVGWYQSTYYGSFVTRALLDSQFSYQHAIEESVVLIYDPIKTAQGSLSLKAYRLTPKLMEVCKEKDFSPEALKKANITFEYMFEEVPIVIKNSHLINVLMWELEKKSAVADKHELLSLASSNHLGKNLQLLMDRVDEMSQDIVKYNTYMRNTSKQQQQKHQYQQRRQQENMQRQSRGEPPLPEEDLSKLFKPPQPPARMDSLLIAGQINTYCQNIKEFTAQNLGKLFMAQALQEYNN
ATXN3, sequence (P54252 whole entry): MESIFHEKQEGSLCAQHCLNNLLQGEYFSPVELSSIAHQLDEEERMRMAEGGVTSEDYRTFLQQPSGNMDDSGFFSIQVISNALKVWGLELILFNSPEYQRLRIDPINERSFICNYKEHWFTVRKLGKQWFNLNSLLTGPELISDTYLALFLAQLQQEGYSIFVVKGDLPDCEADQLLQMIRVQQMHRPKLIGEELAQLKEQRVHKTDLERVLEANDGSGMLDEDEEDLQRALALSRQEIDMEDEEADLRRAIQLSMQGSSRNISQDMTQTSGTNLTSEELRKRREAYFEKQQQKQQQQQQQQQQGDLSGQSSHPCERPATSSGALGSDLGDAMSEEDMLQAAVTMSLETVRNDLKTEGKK
OTUB1, sequence (Q96FW1 whole entry): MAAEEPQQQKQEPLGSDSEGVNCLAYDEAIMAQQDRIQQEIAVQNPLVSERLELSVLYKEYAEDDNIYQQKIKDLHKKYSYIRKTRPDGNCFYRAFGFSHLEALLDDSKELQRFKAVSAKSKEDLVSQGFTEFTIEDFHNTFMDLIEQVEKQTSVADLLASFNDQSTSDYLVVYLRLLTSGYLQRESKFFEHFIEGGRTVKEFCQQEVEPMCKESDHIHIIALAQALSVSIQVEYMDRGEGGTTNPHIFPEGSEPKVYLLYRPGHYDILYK
EIF3F, sequence (O00303 whole entry): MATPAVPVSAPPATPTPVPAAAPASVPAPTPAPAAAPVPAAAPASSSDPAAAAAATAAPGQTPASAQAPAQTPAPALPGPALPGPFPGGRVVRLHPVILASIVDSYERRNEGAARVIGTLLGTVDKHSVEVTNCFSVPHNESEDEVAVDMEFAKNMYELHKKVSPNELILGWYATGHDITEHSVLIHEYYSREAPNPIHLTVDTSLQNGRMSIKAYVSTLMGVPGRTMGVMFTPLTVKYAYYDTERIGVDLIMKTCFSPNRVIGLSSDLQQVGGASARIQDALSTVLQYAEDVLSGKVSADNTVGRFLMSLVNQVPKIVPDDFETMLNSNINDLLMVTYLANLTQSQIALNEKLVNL

CC(NC(=O)CCl)c1cnn(C2CC2)c1 (centres undefined)
inactive: [1] 0.171 | [2] -0.145 | [4] -0.625 | [5] 0.172 | [6] -0.0989 | [7] -0.137 | [8] -0.268 | [9] -0.626
active: [3] -2.22
